LmPK inhibitor: LmPK (Leishmania mexicana) enzyme inhibition; purified LmPK, Kinase-Glo ATP luminescence, 1 h; Potency, µM (titrated, usually from 57.5 µM), without a hit: at the top dose activity change, negative = inhibition, actives largely listed as inhibitors; 290,000 compounds, 0.37% hits; AID 1721; further: potency means the concentration at half of the fitted maximal effect; on the % scale 0 is the no-effect control and ±100 the full control effect
Target sequence (Q27686 whole entry, looked up): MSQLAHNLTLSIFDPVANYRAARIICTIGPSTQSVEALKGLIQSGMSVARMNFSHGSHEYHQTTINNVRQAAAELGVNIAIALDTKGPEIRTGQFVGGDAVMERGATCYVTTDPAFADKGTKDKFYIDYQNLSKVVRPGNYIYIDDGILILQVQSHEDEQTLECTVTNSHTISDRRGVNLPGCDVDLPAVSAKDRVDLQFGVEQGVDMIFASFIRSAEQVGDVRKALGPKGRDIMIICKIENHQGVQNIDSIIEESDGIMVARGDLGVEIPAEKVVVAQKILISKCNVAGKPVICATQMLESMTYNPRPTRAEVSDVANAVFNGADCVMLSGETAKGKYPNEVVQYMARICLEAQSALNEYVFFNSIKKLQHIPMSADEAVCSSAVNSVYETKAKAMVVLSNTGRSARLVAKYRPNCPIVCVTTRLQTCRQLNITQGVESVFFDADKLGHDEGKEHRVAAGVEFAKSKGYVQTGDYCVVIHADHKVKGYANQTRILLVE
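ATP generated from ADP (0.1 mM) and PEP (0.5 mM) by 0.1 nM LmPK over 1 h at room temperature (pH 7.2 imidazole buffer) was detected by coupled luciferase luminescence. Values were normalized to uninhibited and no-enzyme wells.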
CHX counter: counter-screen for Shiga toxin inhibitors: cycloheximide protein synthesis inhibition | cell reporter, cycloheximide protein synthesis inhibition counterscreen | max response, % | 300,000 compounds, 12% hits; in the data active means max response mostly above about 13%, no sharp cut-off; inactive means mostly below about 14%; further: read at 38.3 µM for the half of the compounds with a filed dose; 0% is about no effect
Shiga inhibitor: Shiga toxin inhibition. Vero cells, Shiga toxin protein synthesis inhibition reporter. inhibition, % at 38.7 µM. 290,000 compounds, 9.2% hits. AID 2315; in the data active means inhibition mostly above about 28%, no sharp cut-off; inactive means mostly below about 43%; further: 0% is about no effect
Pf growth 48h: inhibits P. falciparum growth in the first generation, 48 h; P. falciparum luciferase growth in erythrocytes, 48 h; Potency, µM (titrated, usually from 28.7 µM), for the others: at the top dose activity change, negative = inhibition, actives largely listed as inhibitors; 310,000 compounds, 5.9% hits; AID 504832; further: potency means the concentration at half of the fitted maximal effect; on the % scale 0 is the no-effect control and ±100 the full control effect
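Luciferase-expressing parasites in RBCs, 2% Hct / 0.1% parasitemia final; RPMI 1640 + 0.5% Albumax; 37 C, 5% CO2, one generation; luminescence read-out, lower signal = inhibition.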
Pf growth 96h: P. falciparum growth inhibition at 96 hour, primary screen for plastid delayed-death inhibitors | P. falciparum luciferase reporter growth, 96 h | Potency, µM (top dose mostly 28.7 µM), for inactives: top-dose activity change, negative = inhibition, usual class: inhibitors | 320,000 compounds, 6.9% hits | AID 504834; further: potency means the concentration at half of the fitted maximal effect; on the % scale 0 is the no-effect control and ±100 the full control effect
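Readout is luminescence from an integrated firefly luciferase in P. falciparum. Red cells, 2% hematocrit and 0.05% parasitemia final, were cultured with compound through two parasite generations (96 hours) at 37 C, 5% CO2.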
* = called active by the depositor; u = inconclusive; x = not tested or not shown; + = active, no number; [ ] = remark or other dose. Rows were chosen to be rich in hits. Some 22% of all compounds tested hit in one or more screens of this group. Unless noted, the call rests on the fitted dose curve; in most records, active means well fitted inhibition curve with a large enough effect; inconclusive means small, poorly fitted or top-dose-only effect, or another doubt; inactive means no such curve, though single readings can be large or run the other way.

SMILES	LmPK inhibitor	CHX counter	Shiga inhibitor	Pf growth 48h	Pf growth 96h
CC(C)(C)C1N=C(c2ccc3ccccc3c2)OC1=O (stereo not drawn)	x	x	x	28%	22%
OCCCNc1c2ccccc2nc2ccccc12	-1%	-6	-5	5.2µM*	28%
CC(=O)c1ccc(OCc2cc(C(=O)N(C)C(C)c3nccs3)no2)cc1 (stereo not drawn)	-5%	30*	35*	-4%	38%
COc1ccc(N(C(=O)c2ccncc2)S(=O)(=O)c2ccccc2)cc1	0%	-2	-9	-4%	u
O=[N+]([O-])c1cc(S(=O)(=O)C(F)(F)F)ccc1Sc1nc2ccccc2[nH]1	5%	-1	-22	15µM*	x
CCOC(=O)C(C)Oc1c(Br)cc(C2NC(=O)NC(C)=C2C(C)=O)cc1OCC (stereo not drawn)	15%	6	-6	x	u
c1ccc(CSc2nc3ccccc3[nH]2)cc1	u	44*	57*	183%	230%
O=C(Nc1scc(-c2ccccc2)c1C(=O)O)c1ccc(F)cc1	-8%	24*	20*	30%	6%
O=C(CSC1=N/C(=C/c2ccco2)C(=O)N1c1ccc(OC(F)F)cc1)NC1CCS(=O)(=O)C1 (stereo not drawn)	-3%	17	24*	3%	-11%
Cc1cccc(C)c1OCC(=O)Nc1cccc(-c2nnc(-c3ccccc3)o2)c1	6%	2	33	-6%	2%
O=C(N/N=C/c1cccc([N+](=O)[O-])c1)c1c[nH]c2ccccc12	1%	34*	79*	-12%	-14%
COC(=O)c1ccc(NC(=O)CSc2nn3c(=O)c(C)nnc3s2)cc1	7%	-1	-11	u	u
Cc1ccc(S(=O)(=O)N2CCN(C(=O)CN3C(=O)c4ccccc4C3=O)CC2)c(C)c1	x	x	x	30%	22%
CC(=O)N1c2ccc(S(=O)(=O)NCC3CCC(C(=O)NC4CCCCC4)CC3)cc2CC1C (stereo not drawn)	1%	1	7	-22%	u
Cc1ccc(NC(=O)CCNC(=O)c2ccccc2Cl)nc1	-8%	5	14	6%	u
CCOc1ccccc1-n1c(N)c(C(N)=O)sc1=S	0%	8	-7	28%	1.7µM*
Cn1c(=O)cc(SCC(=O)NCCC2=CCCCC2)c2ccc(Cl)cc21	5%	-4	-9	-7%	15µM*
Cc1nc(C(=O)N2CCC(n3nccc3NC(=O)Nc3ccccc3Cl)CC2)cs1	0%	17	2	-1%	2%
NS(=O)(=O)c1ccc(N2CCOCC2)c(C(=O)NCCCSc2ccccc2)c1	x	x	x	0%	-22%
COc1cc(Cl)ccc1OCc1cc(C(=O)N2CCCCCC2)no1	-11%	32*	74*	3%	u
O=C(/C=C/c1c(Cl)cccc1Cl)NCc1ccco1	-2%	13	-8	8%	27%
O=C(c1cc(-c2ccc(Cl)cc2)on1)N1CCOCC1	-11%	29*	111*	153%	2%
COc1ccccc1CNC(=O)CNC(=O)c1sc2ccccc2c1Cl	6%	9	6	18%	-40%
O=S(=O)(c1ccccc1)[C@@]1(c2ccc(Br)cc2)C[C@@H]2ON=C(c3cccc(Br)c3)[C@@H]2C1	x	x	x	9.3µM*	u
COc1cccc(COC(=O)c2cc(S(=O)(=O)N3CCCCC3)ccc2N2CCOCC2)c1OC	x	x	x	6.6µM*	u
SMILES	LmPK inhibitor	CHX counter	Shiga inhibitor	Pf growth 48h	Pf growth 96h
COC(=O)C1=C(C)OC(N)=C(C#N)C12C(=O)Nc1ccccc12 (stereo not drawn)	-2%	-3	-10	33%	3%
O=C(NCc1ccco1)c1sc2cc(F)ccc2c1Cl	0%	39*	86*	111%	15µM*
COc1ccc(NC(=O)COC(=O)Cc2c(F)cccc2Cl)cc1OC	14%	21*	46	-2%	0%
Cn1c(-c2ccsc2)c(-c2cccs2)c2cc(Br)ccc21	x	x	x	-1%	u
CCOC(=O)C1(Cc2ccccc2C)CCCN(C(=O)c2ccnn2C)C1 (stereo not drawn)	1%	9	9	-31%	u
CN(C)CCCN(C(=O)c1cc(-c2cccs2)nc2ccccc12)c1nc2ccc(F)cc2s1	1%	-1	-10	3.3µM*	2.1µM*
CCOC(=O)c1sc(NC(=O)C(C)(C)C)cc1C	1%	28*	+	36%	20%
COC(=O)c1ccc(C(=O)OC)c(NC(=S)N2CCN(c3ccccn3)CC2)c1	4%	9	9	u	u
COc1ccc(-c2nnc(SCC(=O)NC(C)C)n2CC2CCCO2)cc1OC (stereo not drawn)	0%	12	-9	10%	3.3µM*
O=C1C(c2ccccc2)SC(=Nc2ccccc2)N1S(=O)(=O)c1ccccc1 (stereo not drawn)	0%	30*	45	19%	x
COc1ccc(N2Cc3ccc(OC)c(OC)c3C2=O)cc1	5%	48*	76*	139%	101%
CC(=O)N1CCc2cc(S(=O)(=O)NC(C)c3ccccc3)ccc21 (stereo not drawn)	3%	-1	-6	-14%	22%
COc1cc(CNC(C)(C)C)cc(Br)c1OCc1cccs1	0%	-6	-7	u	19%
CN(CC(=O)Nc1ccc(N2CCOCC2)cc1)C(=O)CCNC(=O)c1ccc(Br)cc1	x	x	x	-11%	-1%
O=C(NCCOc1ccc(F)cc1)C1CCC(=O)N(CCc2ccccn2)C1 (stereo not drawn)	1%	10	-8	19%	u
Cc1ccc2c(c1)-c1c(cnn1CC(=O)Nc1ccccc1N1CCN(C)CC1)CO2	-1%	-3	-4	10µM*	-33%
O=C(NCc1ccc2c(c1)OCO2)c1cccnc1Cl	1%	9	12	11%	3%
CCOC(=O)c1ccc(N/C=C/C(=O)c2ccc(OC)cc2)cc1	3%	1	1	15%	0%
Cc1ccc(-c2csc(NC(=S)NC(=O)c3ccco3)n2)cc1	0%	-3	-3	60%	u

Source: PubChem BioAssay
